From PubChem
This is a sample that favours compounds with a hit; in the whole collection about 21% have one here.
Pf growth 96h: Primary qHTS for delayed death inhibitors of the malarial parasite plastid, 96 hour incubation. P. falciparum luciferase reporter growth, 96 h. 6.9% of 320,000 active. Potency, µM (top dose mostly 28.7 µM), for inactives: at the highest dose activity change, negative = inhibition, hits mostly inhibitors. AID 504834, 2011; note: potency is the fitted concentration of half-maximal effect; % is set by controls: 0 for no effect and ±100 for the full control effect
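P. falciparum expressing integrated firefly luciferase grown in erythrocytes (2% hematocrit, 0.05% parasitemia final) with compounds for 96 hours at 37 C, 5% CO2. Growth inhibition read as loss of luminescence after adding luciferase detection reagent.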
Pf growth 48h: Primary qHTS for delayed death inhibitors of the malarial parasite plastid, 48 hour incubation; 5.9% of 310,000 active; P. falciparum luciferase growth in erythrocytes, 48 h; Potency, µM (series often up to 28.7 µM), without a hit: top-dose activity change, negative = inhibition, hits mostly inhibitors; note: potency is the fitted concentration of half-maximal effect; % is set by controls: 0 for no effect and ±100 for the full control effect
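Luciferase-expressing parasites in RBCs, 2% Hct / 0.1% parasitemia final; RPMI 1640 + 0.5% Albumax; 37 C, 5% CO2, one generation; luminescence read-out, lower signal = inhibition.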
Shiga inhibitor: A qHTS for Small Molecule Inhibitors of Shiga Toxin. Vero cells, Shiga toxin protein synthesis inhibition reporter. inhibition, % at 38.7 µM. 9.2% of 290,000 active. AID 2315, 2010; in the data active = inhibition mostly above about 28%, no sharp cut-off; inactive = mostly below about 43%; note: 0% is about no effect
Cycloheximide cs: Cycloheximide Counterscreen for Small Molecule Inhibitors of Shiga Toxin | max response, % | AID 2314, 2010 | cell reporter, cycloheximide protein synthesis inhibition counterscreen | 12% of 300,000 active; in the data active = max response mostly above about 13%, no sharp cut-off; inactive = mostly below about 14%; note: read at 38.3 µM for the half of the compounds with a filed dose; 0% is about no effect
NS1 function inh: qHTS Assay for Inhibitors of Influenza NS1 Protein Function; Potency, µM (top dose mostly 46.1 µM), for the others: at the top dose activity, positive = more growth; 0.4% of 270,000 active; calls by dose curve; note: potency is the fitted concentration of half-maximal effect; actives are rising curves; nearly all actives have a fitted effect of over 50% in size
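Compounds were scored for reversing the slow growth caused by influenza A NS1 in S. cerevisiae, measured by optical density at 600 nm. Assay medium contained 2% galactose at pH 6.0; NS1-free yeast of the same strain were the positive control.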
FBPA Giardia inh: qHTS Assay for Inhibitors of Fructose-1,6-bisphosphate Aldolase from Giardia Lamblia | Potency, µM (series often up to 59.6 µM), for inactives: at the highest dose activity, negative = inhibition, most hits filed as inhibitors | purified Giardia FBPA | AID 2451, 2010 | A8B2U2 | 0.71% of 290,000 active; note: potency is the fitted concentration of half-maximal effect; % is set by controls: 0 for no effect and ±100 for the full control effect; nearly all actives have a fitted effect of over 55% in size
Target sequence (A8B2U2 whole entry, looked up): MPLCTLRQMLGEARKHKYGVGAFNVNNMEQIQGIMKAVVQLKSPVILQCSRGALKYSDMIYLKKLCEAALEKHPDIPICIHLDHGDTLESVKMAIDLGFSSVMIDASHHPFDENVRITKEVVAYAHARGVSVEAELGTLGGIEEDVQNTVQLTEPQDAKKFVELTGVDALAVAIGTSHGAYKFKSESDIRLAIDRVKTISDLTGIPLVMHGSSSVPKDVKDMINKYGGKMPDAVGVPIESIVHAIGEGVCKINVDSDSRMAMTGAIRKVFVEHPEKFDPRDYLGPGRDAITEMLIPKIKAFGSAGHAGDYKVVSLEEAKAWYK
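40 nM FBPA preincubated 10 min at RT with compound (up to 57.5 uM final), then substrate plus GAPDH/TPI/NAD/arsenate coupling and diaphorase/resazurin added. Fluorescence read after 20 min at RT, 525/598 nm.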
Active calls of the source: *; i = inactive; ? = inconclusive; nt = not tested or not shown; [ ] = remark or other dose. Unless noted, calls come from the whole dose curve; as a rule, active = well fitted curve in the direction sought with a large enough effect; inconclusive = small, poorly fitted or top-dose-only effect, or another doubt; inactive = no such curve, though single readings can be large; an effect the other way counts as inactive or inconclusive.

SMILES | Pf growth 96h | Pf growth 48h | Shiga inhibitor | Cycloheximide cs | NS1 function inh | FBPA Giardia inh
CC1(C)CC(=O)C2=C(C1)O[C@@]1(CCCCN3C(=O)c4ccccc4C3=O)Cc3cc(C#N)ccc3C2O1 | 49%[5.75 µM] | 1.5µM* | i | -1 | 8% | 5%[12.9 µM]
O=C(Nc1cccnc1Cl)C1CCCN(c2ncnc3c2nc2n3CCCCC2)C1 (stereo not given) | 12µM* | -10% | 8 | 1 | -28% | nt
COc1cccc2c1N(C)C(=O)CC21C=CC(=O)C=C1 | nt | nt | 9 | 3 | nt | -6%
COc1ccc(-c2csc3nc(C)nc(N4CCN(C(C)=O)CC4)c23)cc1OC | 5% | 4.1µM* | -37 | 15 | -4% | 2%
O=c1cc(-c2ccc(O)cc2)oc2ccccc12 | 143% | 117% | 55* | 37* | -5% | 3%
CC1(C)O[C@@H]2C[C@H]3[C@@H]4CCC5=CC(=O)C=C[C@]5(C)[C@H]4C(O)C[C@]3(C)[C@]2(C(=O)CO)O1 (stereo not given in full) | -11% | ? | nt | nt | nt | nt
Nc1nn(-c2cccc(F)n2)cc1-c1ccc(Cl)cc1 | i | i | 77* | 23* | 4% | 5%
Cc1ccc2cc(CCNC(=O)c3cc4ccccc4o3)c(=O)[nH]c2c1C | ? | ? | -35 | -8 | nt | 2%
CCc1n[nH]c(=O)n1Cn1c(CC)n[nH]c1=O | 10µM* | nt | -1 | -4 | -5% | 5%
COc1ccc(OC)c(-n2nnnc2SCC(=O)Nc2ccc(C(=O)N3CCCCC3)cc2)c1 | 12µM* | ? | 25 | -2 | 1% | 0%
O=C(Cn1ncc2c3ccccc3n(Cc3cccc(Cl)c3)c2c1=O)N1CCC2(CC1)OCCO2 | 4.7µM* | 4.1µM* | -28 | -5 | ? | 4%
CCCNC(=O)c1ccccc1SCc1c(C)noc1C | ? | 2% | -14 | -2 | 4% | nt
Cc1ccc(Cn2ccc(O)c(Cc3ccccc3)c2=O)cc1 | ? | ? | 21 | 5 | 6% | -3%
CCNC(=S)N/N=C(\C)c1ccc(N2CCOCC2)cc1 | -23% | 3% | 12 | -1 | -3% | -16%
O=C(CCl)Nc1c[nH]c(=O)[nH]c1=O | 8% | 1.7µM* | -1 | 6 | 1% | 1%
CC(C)Cn1c(-c2cccs2)nc2ccccc21 | nt | -11% | -13 | 11 | -135% | -14%
CC(=O)NC12CC3CC(C1)CC(C(=O)Nc1nc4ccc(S(C)(=O)=O)cc4s1)(C3)C2 | -31% | ? | 6 | 0 | 2% | nt
Cc1ccc2oc(-c3ccco3)cc(=O)c2c1 | i | 120% | 71* | 39* | -52% | -1%
N#CCCn1c(=O)c(CCc2ccccc2)nc2cnc(Nc3ccccc3)nc21 | nt | nt | nt | nt | nt | 10%
Cc1cc(C(=O)NNC(=O)c2cccc(Cl)c2)no1 | 41% | 34% | -5 | 7 | 0% | -4%
NCC1CC2c3ccccc3C1c1ccccc12 (stereo not given) | 0% | -4% | -4 | -5 | 6% | 1%
COc1ccc(N(CC(=O)Nc2ccccc2C(N)=O)S(=O)(=O)c2ccc(C)c([N+](=O)[O-])c2)cc1 | 0% | ? | 45 | 23* | 2% | -4%
CCCCNC(=O)COC(=O)c1ccc(N(C)C)cc1 | -10% | i | 17 | 11 | nt | 3%
Cc1ccc(C2N(C)c3ccccc3-c3nc4ccccc4n32)o1 (stereo not given) | 3.7µM* | nt | -5 | -3 | -67% | -7%
CC1(C)Cc2ccccc2C2=NNC(=O)C2=N1 | 15% | ? | 33 | 9 | -5% | 4.5µM*
SMILES | Pf growth 96h | Pf growth 48h | Shiga inhibitor | Cycloheximide cs | NS1 function inh | FBPA Giardia inh
CC(C(=O)OCC(=O)c1ccc(Br)cc1)N1C(=O)C2C3C=CC(C3)C2C1=O (stereo not given) | -2% | 27% | -5 | -3 | -1% | 11%
O=C(NCc1ccc(F)cc1)C(=O)Nc1nc(C23CC4CC(CC(C4)C2)C3)cs1 | -29% | 12µM* | -3 | 5 | -17% | 21%
CC(C)(C)OC(=O)N1CCC(c2c(C(=O)N3CCN(C(=O)c4ccco4)CC3)cnn2-c2cccc(Cl)c2)CC1 | 1% | 12µM* | -8 | -1 | -18% | 1%
CC(=O)NCCn1c(SCC(=O)NCCC(C)C)nc2ccccc2c1=O | nt | 29% | 8 | -4 | 0% | 5%
O=C(Nc1ccc2nccnc2c1)Nc1ccccc1Cl | ? | 8.3µM* | 62* | 32* | 6% | ?
CCOC(=O)Cn1nc(C)cc1NC(=O)c1cccnc1 | 30% | -16% | 19 | 12 | nt | 4%
C/C(=N\NC(=O)c1nc2ccccn2c1C)c1ccc2c(c1)OCO2 | 61% | 31% | 42 | 19* | 21% | -3%
COc1ccc(Cn2c(=O)[nH]c3cc(C(=O)N4CCN(c5ccccc5OC)CC4)ccc3c2=O)cc1 | 8% | 3.3µM* | -15 | -7 | 24% | 1%
CCCCC(=O)Nc1ccc2oc(-c3cccnc3)nc2c1 | 75% | 43% | 60* | 31* | -17% | -10%
O=C(OCC(=O)N(C1CCCCC1)C1CCCCC1)c1ccc(Cl)nc1 | 8% | 11% | nt | nt | nt | nt
c1ccc2nc3c(nc2c1)sc1nc2ccccc2n13 | 11% | 19% | 7 | -5 | -1% | 2%
CC(C)CN(C(=O)COC(=O)c1ccccn1)c1c(N)n(Cc2ccccc2)c(=O)[nH]c1=O | -1% | -22% | nt | nt | nt | nt
CCN(CC)S(=O)(=O)c1cccc(C(=O)Nc2ccc3c(c2)OCO3)c1 | -18% | 15% | 91* | 35* | -3% | -5%
FC(F)(F)c1cc(NC(=S)Nc2ccc3ccccc3c2)cc(C(F)(F)F)c1 | nt | nt | nt | nt | nt | 0%
Cc1cc(C)c(OCC(=O)Nc2nnc(C3CC3)s2)c(C)c1 | 7% | -19% | nt | nt | nt | nt
Cc1cccc(NC(=O)CSc2nnc(C)c(C)n2)c1 | -1% | 12% | -1 | 3 | 8% | 6%
O=C(CSc1cc(Cl)ccc1Cl)NCC1CCCO1 (stereo not given) | 10µM* | 14% | -3 | -2 | -4% | -4%
O=c1c2ccc(Cl)cc2nc(-c2cccc(C(F)(F)F)c2)n1O | 10µM* | ? | -3 | 8 | -205% | 0%
CCCCNCc1cc2ccccc2o1 | 26% | 3% | -4 | -2 | 2% | -4%
c1ccc(-c2noc(C34CC5CC(CC(C5)C3)C4)n2)nc1 | -1% | ? | 100* | 34* | 1% | 2%
COc1ccccc1N1C(=O)c2cccc3cccc(c23)C1=O | 33% | ? | -4 | -3 | 20% | -7%
Cc1cccc(C(=O)OCC(=O)N(C)c2ccccc2)c1C | 15% | 8% | 35* | 14* | -26% | 8%
